High-throughput results: PubChem, National Center for Advancing Translational Sciences (NCATS)
RECQ1 helicase: blocks DNA unwinding by human RECQ1; P46063; RECQ1 DNA unwinding, red fluorescence kinetic read; Potency, µM (highest dose often 57.3 µM), hits mostly inhibitors; actives 0.54% (n = 240,000); AID 2549; note: nearly all actives have a fitted effect of over 30% in size
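50 nM RECQ1T1 preincubated 15 min with compound in Tris pH 8.0 buffer with MgCl2, DTT, Tween-20 and 2.5 ug/ml poly(dI-dC); started with 200 nM TAMRA/BHQ-2 forked duplex and 2 mM ATP. Unwinding read as fluorescence (525/598 nm), two reads 2 h apart.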
TDP1 block: blocks human tyrosyl-DNA phosphodiesterase 1 | Q9NUW8 | recombinant TDP1, AlphaScreen DNA substrate cleavage | Potency, µM (titrated, usually from 130 µM), actives largely listed as inhibitors | actives 0.28% (n = 350,000); note: nearly all actives have a fitted effect of over 40% in size
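Signal: AlphaScreen proximity between streptavidin donor and anti-FITC acceptor beads on intact substrate. Reaction: Tdp1 1 nM, substrate 15 nM final, 5 min RT after 15 min compound preincubation.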
JMJD2E inh: inhibitors of human JMJD2E histone demethylase | actives 1.6% (n = 230,000) | B2RXH2 | Potency, µM (doses to about 57.1 µM), usual class: inhibitors | JMJD2E catalytic domain, FDH-coupled NADH fluorescence (FDH is formaldehyde dehydrogenase); note: nearly all actives have a fitted effect of over 50% in size
BLM helicase inh: blocks DNA unwinding by human BLM helicase. recombinant BLM DNA unwinding, fluorescence dequenching. Potency, µM (highest dose often 56.1 µM), most hits filed as inhibitors. actives 0.2% (n = 350,000). AID 2528; note: nearly all actives have a fitted effect of over 35% in size
APE1 inh-1: blocks human APE1 abasic DNA cleavage; recombinant APE1, TAMRA/BHQ-2 abasic DNA cleavage fluorescence; P27695; Potency, µM (highest dose often 65.8 µM), actives largely listed as inhibitors; actives 0.35% (n = 350,000); note: nearly all actives have a fitted effect of over 55% in size
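Enzyme (0.75 nM final) and test compound are incubated 15 min at room temperature before adding 50 nM quenched THF abasic-site duplex. Cleavage dequenches TAMRA, followed at 525/598 nm over three reads one minute apart.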
GCN5L2 inh: GCN5L2 (KAT2A) acetyltransferase inhibition. actives 0.21% (n = 390,000). Potency, µM (highest dose often 58.9 µM), most hits filed as inhibitors. GCN5L2 HAT assay, ThioGlo1 CoA-SH fluorescence
Target sequence (Q92830 whole entry, looked up): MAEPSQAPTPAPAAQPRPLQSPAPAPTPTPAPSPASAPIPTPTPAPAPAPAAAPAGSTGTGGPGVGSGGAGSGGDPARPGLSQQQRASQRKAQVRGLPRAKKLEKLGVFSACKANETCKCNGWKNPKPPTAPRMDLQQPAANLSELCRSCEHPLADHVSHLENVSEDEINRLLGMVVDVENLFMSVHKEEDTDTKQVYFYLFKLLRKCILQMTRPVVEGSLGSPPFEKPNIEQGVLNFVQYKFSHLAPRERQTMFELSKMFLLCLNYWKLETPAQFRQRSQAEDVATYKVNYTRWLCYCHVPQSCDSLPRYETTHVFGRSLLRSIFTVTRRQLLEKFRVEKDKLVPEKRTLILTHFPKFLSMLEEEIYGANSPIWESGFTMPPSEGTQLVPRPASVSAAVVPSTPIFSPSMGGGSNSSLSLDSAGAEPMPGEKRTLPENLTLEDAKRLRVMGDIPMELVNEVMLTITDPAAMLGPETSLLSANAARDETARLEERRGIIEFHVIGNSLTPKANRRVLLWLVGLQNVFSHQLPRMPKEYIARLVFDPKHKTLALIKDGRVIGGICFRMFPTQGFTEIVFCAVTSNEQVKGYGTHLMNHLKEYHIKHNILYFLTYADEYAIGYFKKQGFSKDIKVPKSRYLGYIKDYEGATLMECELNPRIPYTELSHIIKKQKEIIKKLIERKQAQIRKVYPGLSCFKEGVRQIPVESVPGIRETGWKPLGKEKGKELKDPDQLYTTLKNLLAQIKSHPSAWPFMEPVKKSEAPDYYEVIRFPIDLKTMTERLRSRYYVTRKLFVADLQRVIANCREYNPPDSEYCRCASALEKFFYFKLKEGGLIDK
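qHTS, 1536-well. 20nM enzyme, pH 7.5 HEPES/EDTA/Tween-20 buffer; 15 min compound preinc., RT. Start: 75uM H3(1-25), 70uM AcCoA, 50uM ThioGlo1. Read Ex340/Em540 at t=0 (autofluorescence flag) and t=20 min.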
DNA dye displace: DNA dye displacement counter-screen activity; Potency, µM (top dose mostly 28.5 µM), actives largely listed as inhibitors; shares compounds with APE1 inh-1; actives 7% (n = 480); DNA fluorescent dye displacement counterscreen, fluorescence;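 note: loss of thiazole orange fluorescence as the dye is displaced from duplex DNA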
Endo IV inh: Endo IV (E. coli) inhibition counter-screen; AID 2565; actives 4% (n = 560); E. coli Endo IV, fluorogenic AP-site DNA cleavage; shares compounds with APE1 inh-1; Potency, µM (doses to about 27.1 µM), usual class: inhibitors
APE1 inh-2: confirmation of inhibitors of human APE1 endonuclease | shares compounds with APE1 inh-1 | purified APE1, fluorogenic abasic-site DNA cleavage | Potency, µM (titrated, usually from 57.1 µM), most hits filed as inhibitors | actives 44% (n = 750); note: nearly all actives have a fitted effect of over 30% in size
APE1 FP inh: displaces DNA from human APE1 in FP assay. actives 7% (n = 480). AID 2573. Potency, µM (titrated, usually from 28.5 µM), hits mostly inhibitors. shares compounds with APE1 inh-1. APE1 binding to TAMRA-labelled double-stranded DNA, fluorescence polarization displacement
Numbers stand for hits; [ ] = dose if it differs, or a comment. Only a selection was taken, and hits are over-represented in it overall. Unless noted, calls come from the whole dose curve; as a rule, active = well fitted curve in the direction sought with a large enough effect; inconclusive = small, poorly fitted or top-dose-only effect, or another doubt; inactive = no such curve, though single readings can be large; an effect the other way counts as inactive or inconclusive.

For Cc1ccc(-n2ncc3c(NC4CCCCC4)ncnc32)cc1 the results were TDP1 block inactive, BLM helicase inh inactive and GCN5L2 inh inactive.
Cc1ccc(F)c(C2C3C=CCCC3(C)C(=O)N2Cc2ccccc2)c1 (stereo unspecified) was read as RECQ1 helicase inactive, TDP1 block inactive, BLM helicase inh inactive and APE1 inh-1 inactive.
Screening Cc1cccc(NC(=O)CN2C(=O)N/C(=C\c3cccn3-c3cccc(C(=O)O)c3)C2=O)c1 returned RECQ1 helicase inactive, JMJD2E inh inconclusive, BLM helicase inh inactive, APE1 inh-1 inconclusive, GCN5L2 inh inactive, DNA dye displace inactive, Endo IV inh inactive, APE1 inh-2 inconclusive and APE1 FP inh inactive.
O=C(CSc1nnnn1-c1ccccc1)NC(=O)NCc1ccco1 was read as RECQ1 helicase inactive, TDP1 block inactive, JMJD2E inh inactive, BLM helicase inh inactive, APE1 inh-1 28.2µM, GCN5L2 inh inactive, DNA dye displace inconclusive, Endo IV inh inactive, APE1 inh-2 inconclusive and APE1 FP inh inconclusive.
O=C(O[C@@H]1OC2COC(=O)c3cc(O)c(O)c(O)c3-c3c(cc(O)c(O)c3O)C(=O)O[C@@H]([C@H]1O)[C@@H]2O)c1cc(O)c(O)c(O)c1 was read as RECQ1 helicase inactive, TDP1 block inactive, JMJD2E inh inactive, BLM helicase inh 5.6µM, APE1 inh-1 0.071µM, GCN5L2 inh inconclusive, DNA dye displace inactive, Endo IV inh inactive, APE1 inh-2 0.05µM and APE1 FP inh inconclusive.
COc1ccccc1CNc1ccnc(-c2ccc(N(C)C)cc2)n1 was read as RECQ1 helicase inactive, BLM helicase inh inactive, APE1 inh-1 inactive and GCN5L2 inh inactive.
`CC(=O)c1nnn(-c2nc(C#N)nc(N3CCOCC3)n2)c1C` gave TDP1 block inactive.
Screening O=c1cc(-c2ccc(O)c(O)c2)oc2cc(O)c(C3OC(CO)C(O)C(O)C3O)c(O)c12 (stereo unspecified) returned RECQ1 helicase inactive, TDP1 block inactive, JMJD2E inh 14µM, BLM helicase inh inactive, APE1 inh-1 7.9µM, GCN5L2 inh inactive, DNA dye displace inconclusive, Endo IV inh inactive, APE1 inh-2 3.2µM and APE1 FP inh inactive.
O=C(CSc1nnc(SCc2ccccc2Cl)s1)N/N=C/c1c[nH]c2ccccc12 was read as RECQ1 helicase inactive, TDP1 block inactive, JMJD2E inh inactive, BLM helicase inh inactive, APE1 inh-1 inactive and GCN5L2 inh inactive.
Screening COc1ccc(C(F)(F)F)cc1NC(=O)C(OC(=O)CNC(=O)c1ccccc1)c1ccccc1 (stereo unspecified) returned TDP1 block inactive.
For C=C(C)C(=O)Nc1cccc(C2=NOC3(C2)C[C@H](C(N)=O)N(C(=O)COc2ccc(Cl)cc2)C3)c1 (stereo partly specified) the results were RECQ1 helicase 17.8µM, TDP1 block 11.2µM, JMJD2E inh inactive, BLM helicase inh inactive, APE1 inh-1 inconclusive, GCN5L2 inh inactive and APE1 inh-2 inconclusive.
CC(=O)n1cc([C@H]2C=C(C(=O)NCc3ccccc3)O[C@@H](OCCCCO)C2)c2ccccc21 was read as RECQ1 helicase inactive, TDP1 block inactive, JMJD2E inh inconclusive, BLM helicase inh inactive, APE1 inh-1 inactive and GCN5L2 inh inactive.
Screening COc1oc(=O)c2cc(N)ccc2c1Cl returned RECQ1 helicase inactive, TDP1 block inactive, BLM helicase inh inactive, APE1 inh-1 inactive and GCN5L2 inh inactive.
`Cc1ccc(CN2C(=O)N/C(=C\c3ccc(-c4ccc(C(=O)O)cc4C)o3)C2=O)cc1` gave RECQ1 helicase inconclusive, TDP1 block 8.9µM, JMJD2E inh inconclusive, BLM helicase inh inactive, APE1 inh-1 16µM, GCN5L2 inh inconclusive, DNA dye displace inconclusive, Endo IV inh inactive, APE1 inh-2 inconclusive and APE1 FP inh inactive.
CCOC(=O)c1c(C)[nH]c(C)c1S(=O)(=O)N1CCC(C(=O)Nc2ccc(F)cc2F)CC1 was read as TDP1 block inactive, BLM helicase inh inactive and GCN5L2 inh inactive.
`O=S(=O)(NC1CCCCC1)c1cccc(-c2nnc(-c3ccccc3)o2)c1` gave RECQ1 helicase inactive, TDP1 block inactive, JMJD2E inh inconclusive, BLM helicase inh inactive, APE1 inh-1 inconclusive, GCN5L2 inh inactive, DNA dye displace inactive, Endo IV inh inactive, APE1 inh-2 inactive and APE1 FP inh inactive.
For CCOC(=O)N1CCC(N2Cc3cccc(C(=O)NCc4ccc(OC)cc4)c3C2=O)CC1 the results were RECQ1 helicase inactive, TDP1 block inactive, JMJD2E inh inactive, BLM helicase inh inactive, APE1 inh-1 inactive and GCN5L2 inh inactive.
For COc1ccc(OC)c(C2Nc3c(Cl)ccc(C(=O)O)c3C3C=CCC32)c1 (stereo unspecified) the results were RECQ1 helicase inactive, JMJD2E inh inconclusive, BLM helicase inh inactive, APE1 inh-1 inactive and GCN5L2 inh inactive.
`CCOc1ccccc1-n1nnnc1SCC(=O)NC(=O)NCc1ccco1` gave RECQ1 helicase inactive, TDP1 block inactive, JMJD2E inh inactive, BLM helicase inh inactive, APE1 inh-1 28.2µM, GCN5L2 inh inactive, DNA dye displace inconclusive, Endo IV inh inactive, APE1 inh-2 inconclusive and APE1 FP inh inconclusive.
CC(=O)c1ccc(NC(=O)c2ccc3nc(-c4ccco4)c(-c4ccco4)nc3c2)cc1 was read as RECQ1 helicase 8.9µM, TDP1 block 11µM, JMJD2E inh inconclusive, BLM helicase inh 16µM, APE1 inh-1 inconclusive, GCN5L2 inh inconclusive, DNA dye displace 8.9µM, Endo IV inh inconclusive, APE1 inh-2 4µM and APE1 FP inh inactive.
`CN(C)c1ccc(C(=C2C=CC(=[N+](C)C)C=C2)c2ccccc2)cc1` gave RECQ1 helicase inconclusive, TDP1 block inactive, BLM helicase inh inactive, APE1 inh-1 inactive and GCN5L2 inh inactive.
